Measured values: PubChem BioAssay AID588856 (National Center for Advancing Translational Sciences (NCATS), 2011)
Several values for one entry are separate records, joined by “and”; a condition that tells them apart may be missing. Identical values can stand only once. About 3,100 (0.76%) of roughly 410,000 compounds were called active. Where a call stands in place of a potency, no number is given. The sample holds actives, similar compounds and a random draw of the others, so the mix is not that of the screen. Calls follow the shape of the dose curve; as a rule, active = well fitted cell-killing curve with a large enough effect; inactive = no such curve, though single readings can be large or run the other way. Some structures have more than one record in an assay (separate samples or runs), and their calls can disagree.
Potency is read from the fitted curve at half-maximal effect.

Test: qHTS for Inhibitors of TGF-b: Cytotox Counterscreen
Details: HepG2 CAGA-GFP viability, ATP luminescence, 18 h; series mostly up to 46.1 µM
Summary of the method: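 CellTiter-Glo luminescence gave cytotoxicity after 18 hours at 37 degrees C. The cells were HepG2 CAGA-GFP in 1% FBS DMEM, stimulated with 500 pg/mL TGF-beta after compound addition. %Activity was normalised to no-cell wells (complete cell-killing) and DMSO (no toxicity), and curves were fitted and classified.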
In the case of `COc1cccc(CNC(=O)C(=O)NCC(c2cccs2)S(=O)(=O)c2ccccc2)c1` (stereo not drawn), the Potency was “inactive”. In the case of `O=C1C2C(c3ccccc3)CC=CC2C(c2ccoc2)N1Cc1ccccc1` (stereo not drawn), the Potency was “inactive”. With `COC(=O)CC1Oc2ccccc2-n2cc(-c3ccccc3)nc21` (stereo not drawn) the Potency was “inactive”. For `COc1cccc(CNCCc2c[nH]c3ccccc23)c1OCc1ccccc1F`, the Potency was 17.8 µM (active). In the case of `COC(=O)c1ccc(OCC(O)CN(CCO)CC(O)Cn2ccc3ccccc32)cc1` (stereo not drawn), the Potency was “inactive”. In the case of `COc1cc(NC(=O)c2cc3ccc4cccnc4c3[nH]2)cc(OC)c1OC`, the Potency was “inactive”. In the case of `CCOC(=O)c1c(NC(=O)c2cc(-c3ccc(Cl)cc3)on2)sc2c1CCCC2`, the Potency was “inactive”. In the case of `O=C(Cc1csc(Nc2nc(=S)[nH]c3ccccc23)n1)NCCCN1CCN(c2cccc(Cl)c2)CC1`, the Potency was “inactive”. For `CCCCC(=O)OC1=CN(Cc2ccccc2)S(=O)(=O)c2ccccc21`, the Potency was “inactive”. In the case of `CCCn1c(=N)n(CC(O)COc2ccccc2OC)c2ccccc21` (stereo not drawn), the Potency was “inactive”. For `CCN(CC)/[N+]([O-])=N/OCOC(=O)Cc1c(C)n(C(=O)c2ccc(Cl)cc2)c2ccc(OC)cc12`, the Potency was “inactive”. With `Cc1ccc(N2CC(NC(=O)Cc3cccs3)CC2=O)cc1` (stereo not drawn) the Potency was “inactive”. In the case of `CCCCn1nc(C(=O)Nc2cccc(C(=O)NC3CC3)c2)c2ccccc2c1=O`, the Potency was “inactive”. For `CC(NC(=O)CCc1cn(Cc2ccccc2Cl)c2ccccc12)c1ccccc1` (stereo not drawn), the Potency was “inactive”. For `COc1ccc(CCNC(=O)c2ccc(-n3c(C)cc4c3CCCC4)cc2)cc1OC`, the Potency was “inactive”. For `CC(C)Cn1c(C2CC(=O)N(c3ccccc3Cl)C2)nc2ccccc21` (stereo not drawn), the Potency was “inactive”. For `Cc1ccsc1/C=N/NC(=O)Cc1cc(=O)[nH][nH]1`, the Potency was “inactive”. With `O=S(=O)(c1ccc(Br)cc1)N1CCC(c2nc3ccccc3[nH]2)CC1` the Potency was “inactive”. In the case of `Cc1ccc2c(c1)N(C(=O)Nc1ccc(Br)cc1F)CCO2`, the Potency was “inactive”. With `CCCn1c(SCC(=O)c2ccc3c(c2)OCCO3)nnc1C(C)C` the Potency was 10 µM (active). In the case of `COc1ccc(-c2ccc(OC)c(C3C4C=CCC(C)C4C(=O)N3Cc3ccccc3)c2)cc1C` (stereo not drawn), the Potency was “inactive”. With `CCOC(=O)c1ccc(NC(=O)c2nc(SCc3ccc(F)cc3)ncc2Cl)cc1` the Potency was “inactive”. For `O=C(Nc1ccc2oc(-c3ccc(O)c(Br)c3)nc2c1)c1cc2ccccc2o1`, the Potency was “inactive”. In the case of `CCC1CCCCN1CCCNC(=O)c1cc2c(Cl)nc3ccccc3c2s1` (stereo not drawn), the Potency was “inactive and 12.6 µM (active)”. In the case of `CCCCC(CCCC)c1ccc(C=Nc2ccc(/C=C/c3ccnc4ccccc34)cc2)cc1`, the Potency was “inactive”. For `CCc1nnc(NS(=O)(=O)c2ccc(N=Cc3c(C)[nH]n(-c4ccc(C)cc4)c3=O)cc2)s1`, the Potency was 8.91 µM (active). With `COc1ccc(CN2CCCC(CNC(=O)c3ccc(F)cc3)C2)cc1OC` (stereo not drawn) the Potency was “inactive”. With `CN(C(=N)N)c1ccc(/C=C2\C=Cc3ccccc32)cc1` the Potency was “inactive”. With `CCCn1c(SCC(=O)Nc2c(C)cccc2C)nnc1C(C)C` the Potency was “inactive”. In the case of `CC(C)c1ccc2c(c1)c(SC(C)(C)C)c(CC(C)(C)C(=O)O)n2Cc1ccc(Cl)cc1`, the Potency was 10 µM (active). With `O=C(Nc1ccc([N+](=O)[O-])cc1)c1cnn2c1NC(=C1CC1)C=C2C(F)F` the Potency was “inactive”. With `CCN1CCN(c2ccc(/C=C/c3ccnc4ccccc34)cc2)CC1` the Potency was “inactive”. For `COc1ccc(CCN2C(=O)c3[nH]nc(-c4ccccc4O)c3C2c2ccc(C)cc2)cc1OC` (stereo not drawn), the Potency was “inactive”. For `O=C(O)CCS(=O)(=O)c1ccc(-c2ccccc2)cc1`, the Potency was “inactive”. For `O=C(Nc1ccccc1Cl)N1CCC(CN2CCCCC2)CC1`, the Potency was “inactive”. For `Cc1onc(-c2ccc(F)cc2F)c1C(=O)Nc1cccc(C(F)(F)F)c1`, the Potency was “inactive”. With `CCc1ccc(NS(=O)(=O)c2ccc3[nH]cc(C(=O)NCCc4cccc(C)c4)c(=O)c3c2)cc1` the Potency was “inactive”. With `Oc1ccccc1C1=NN(c2ccccc2)C(c2ccccc2)C1` (stereo not drawn) the Potency was 10 µM (active). For `Cn1c(SCC(=O)Nc2cccc(NC(=O)c3cccs3)c2)nnc1-c1ccncc1`, the Potency was “inactive”. With `Cc1cccc(NC(=O)N2CCC(CN3CCc4ccccc4C3)CC2)c1C` the Potency was “inactive”. In the case of `Cc1cccc(-c2nc3ccc(C(=O)NCCN4CCN(C)CC4)cc3nc2-c2cccc(C)c2)c1`, the Potency was 12.6 µM (active). In the case of `COc1cc(/C=C/C(=O)OCC(=O)Nc2cccc(Oc3ccccc3)c2)ccc1O`, the Potency was “inactive”. For `O=C(CCl)Nc1cccc(CP(=O)(c2ccccc2)c2ccccc2)c1`, the Potency was 15.8 µM (active). In the case of `Cc1ccc(C(=O)Nc2ccc(C(=O)O)cc2)cc1S(=O)(=O)Nc1ccccc1`, the Potency was “inactive”. With `COc1ccccc1CNC(=O)c1cc(-c2cc(Cl)ccc2C)n[nH]1` the Potency was “inactive”. For `CCOc1ccc(N(Cc2ccccc2)C(=O)c2nc(S(C)(=O)=O)ncc2Cl)cc1`, the Potency was 3.55 µM (active). With `Cc1ccc2c(=O)c(C(=O)c3cccc(Cl)c3)cn(CC(=O)NCc3ccccc3)c2n1` the Potency was “inactive”. For `CCCOc1ccc(N2CC(C(=O)Nc3ccccn3)CC2=O)cc1` (stereo not drawn), the Potency was “inactive”. In the case of `CCOc1ccccc1NC(=O)CCn1cnnn1`, the Potency was “inactive”. With `Cc1ccc(C)c(N2CCN(Cc3nnc(-c4ccccc4)o3)CC2)c1` the Potency was “inactive”. With `CCCn1nc(C(=O)NNC(=O)CSCC(=O)Nc2cc(C)on2)c2ccccc2c1=O` the Potency was 11.2 µM (active). For `CC(C)(C)OC(=O)N1CCC(c2c(C(=O)NCc3ccccn3)cnn2-c2ccc(F)cc2)CC1`, the Potency was “inactive”. In the case of `CC(C)c1ccc(OCC(=O)N(Cc2ccc(N(C)C)cc2)C2CCS(=O)(=O)C2)cc1` (stereo not drawn), the Potency was “inactive”. In the case of `COCCCn1c(=O)/c(=C/c2ccccc2OC(C)C)s/c1=C(\C#N)C(=O)Nc1ccc(C(=O)O)cc1`, the Potency was 12.6 µM (active). For `Cc1cc[n+](C2CCCCC2)cc1`, the Potency was “inactive”. In the case of `O=C(O)C1CC=CC2CCN(C3CCCCC3)C(=O)C21` (stereo not drawn), the Potency was “inactive”. In the case of `N#C/C(=C\c1ccccc1F)c1nc2ccccc2c(=O)[nH]1`, the Potency was “inactive”. In the case of `Cc1[nH]c2ccccc2c1C(=O)C(=O)N(C)c1ccccc1`, the Potency was “inactive”. For `O=C(C1CCC(Cn2c(=O)c3sccc3n(Cc3ccccc3F)c2=O)CC1)N1CCCCC1` (stereo not drawn), the Potency was “inactive”. In the case of `Cc1cccc(-n2ncc(C(=O)N3CCN(c4ccc(Cl)cc4)CC3)c2C2CCN(C(=O)OC(C)(C)C)CC2)c1`, the Potency was “inactive”. With `CN(Cc1ccccc1)c1ncnc2onc(-c3ccc(F)cc3)c12` the Potency was “inactive”. In the case of `O=C(CCS(=O)(=O)c1ccccc1)N(Cc1cccnc1)c1nc2c(F)cccc2s1`, the Potency was 7.94 µM (active). With `CCOc1ccccc1C(=O)NC1(C(F)(F)F)NC(=O)N(CCc2ccc(OC)c(OC)c2)C1=O` (stereo not drawn) the Potency was “inactive”.
